In the library only some 3.5% were active in any assay of this set; here they are far more common.
RE007 growth inh – less growth of the S. pombe RE007 Vpr strain; actives 0.21% (n = 360,000); Potency, µM (highest dose often 92.2 µM), inactives show at the highest dose activity change, negative = less growth, most hits filed as inhibitors; AID 651644; S. pombe RE007 Vpr strain, BacTiter-Glo ATP luminescence, 24 h; active = well fitted falling curve with a large enough effect; inconclusive = small, poorly fitted or top-dose-only effect; inactive = no such curve, though single readings can be large or run the other way; note: % is set by controls: 0 for no effect and ±100 for the full control effect; nearly all actives have a fitted effect of over 50% in size
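Fission yeast RE007 carrying one integrated HIV-1 vpr copy, seeded at OD 0.01 in PMG+AL medium with 23 nL pinned compound. Grown 24 h at 30 degrees; viability read by BacTiter-Glo luminescence after 5 min.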
LmPK inhibitor – inhibitors of Leishmania mexicana pyruvate kinase; Potency, µM (doses to about 57.5 µM), without a hit: at the top dose activity change, negative = inhibition, actives largely listed as inhibitors; AID 1721; Q27686; actives 0.37% (n = 290,000); purified LmPK, Kinase-Glo ATP luminescence, 1 h; note: % is set by controls: 0 for no effect and ±100 for the full control effect
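Purified LmPK (0.1 nM) converted ADP (0.1 mM) to ATP with PEP (0.5 mM) in imidazole buffer pH 7.2 with KCl and MgCl2, 1 h at room temperature. ATP was read by Kinase-Glo luminescence; data normalized to uninhibited and no-enzyme controls.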
Tb PYK inh – T. brucei pyruvate kinase inhibition; actives 0.12% (n = 410,000); Potency, µM (series often up to 76.8 µM), inactives show at the top dose activity, negative = inhibition, usual class: inhibitors; TbPYK enzyme, Kinase-Glo Plus ATP luminescence, 45 min; note: % is set by controls: 0 for no effect and ±100 for the full control effect; nearly all actives have a fitted effect of over 50% in size
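In this concentration-response screen, enzyme-free wells defined baseline while DMSO plates tracked drift. Each reaction combined TbPYK, substrate, compound and 130 uM ADP for 45 min at room temperature. Kinase-Glo Plus luminescence gave the signal.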
Sm TGR block – S. mansoni TGR enzyme inhibition; Q962Y6; purified TGR, DTNB reduction, TNB absorbance 405 nm; Potency, µM (doses to about 114 µM), inactives show top-dose activity change, negative = inhibition, usual class: inhibitors; actives 3% (n = 360,000); note: % is set by controls: 0 for no effect and ±100 for the full control effect; nearly all actives have a fitted effect of over 60% in size
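First, TGR (20 nM dispensed) and NADPH were mixed with compound. Second, a 15 min room-temperature incubation followed. Third, further NADPH and then DTNB were added to start the reaction. Finally, TNB absorbance was monitored kinetically.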
NS1 inh – inhibitors of influenza NS1 protein function; AID 2326; actives 0.4% (n = 270,000); Potency, µM (doses to about 46.1 µM), for the others: at the highest dose activity, positive = more growth; calls by dose curve; note: actives are rising curves; nearly all actives have a fitted effect of over 50% in size
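OD600 was taken as the measure of yeast growth restored by compound in an NS1-expressing S. cerevisiae strain. Cells had been washed out of glucose medium and diluted 1:100 into galactose -URA medium, pH 6.0.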
Giardia FBPA inh – Giardia lamblia aldolase inhibition; A8B2U2; purified Giardia FBPA; Potency, µM (series often up to 59.6 µM), inactives show at the top dose activity, negative = inhibition, most hits filed as inhibitors; actives 0.71% (n = 290,000); AID 2451; note: % is set by controls: 0 for no effect and ±100 for the full control effect; nearly all actives have a fitted effect of over 55% in size
Target sequence (A8B2U2 whole entry, looked up): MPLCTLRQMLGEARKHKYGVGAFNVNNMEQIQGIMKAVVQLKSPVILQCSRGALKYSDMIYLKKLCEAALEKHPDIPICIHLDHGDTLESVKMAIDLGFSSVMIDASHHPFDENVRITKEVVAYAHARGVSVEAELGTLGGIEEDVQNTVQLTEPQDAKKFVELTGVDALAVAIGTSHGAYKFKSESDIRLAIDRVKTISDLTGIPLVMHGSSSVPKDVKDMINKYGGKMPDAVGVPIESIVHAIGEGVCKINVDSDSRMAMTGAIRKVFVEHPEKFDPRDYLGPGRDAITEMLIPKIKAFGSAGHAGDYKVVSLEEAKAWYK
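40 nM FBPA preincubated 10 min at RT with compound (up to 57.5 uM final), then substrate plus GAPDH/TPI/NAD/arsenate coupling and diaphorase/resazurin added. Fluorescence read after 20 min at RT, 525/598 nm.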
An asterisk follows results filed as active; ? = inconclusive; · = no result shown; [ ] = remark or other dose. Unless noted, calls come from the whole dose curve; as a rule, active = well fitted curve in the direction sought with a large enough effect; inconclusive = small, poorly fitted or top-dose-only effect, or another doubt; inactive = no such curve, though single readings can be large; an effect the other way counts as inactive or inconclusive. Potency is the fitted concentration of half-maximal effect.

SMILES	RE007 growth inh	LmPK inhibitor	Tb PYK inh	Sm TGR block	NS1 inh	Giardia FBPA inh
c1ccc(-c2n[nH]c3c2oc2ccccc23)cc1	·	·	·	·	·	-6%
COc1ccc(NC(=O)CN2CCN(Cc3ccccc3)S2(=O)=O)c(OC)c1	·	·	4%	3%	·	·
Cc1ccc(C)c(NC(=S)N2CCN(Cc3ccccc3)CC2)c1	4%	2%	0%	6%	10%	-8%
Cc1c(C=O)c(Cl)n(C)c(=O)c1C#N	2%	-8%	0%	?	·	10µM*
COc1ccc(CNC(=O)c2cc3c(=O)oc4ccc(C)cc4c3s2)c(OC)c1	·	·	-4%	10%	·	·
C[C@H](N)Cc1c[nH]c2ccc(O)cc12	·	·	·	·	·	-27%
O=c1c(-c2ccccc2)c1-c1ccccc1	·	2%	-6%	3.5µM*	·	4%
Cc1c([N+](=O)[O-])c([N+](=O)[O-])nn1CC(=O)N1CCCCC1	22%	-4%	-2%	-12%	-19%	-2%
Cc1cc(C(C)(C)C)ccc1OCCn1ccnc1	-2%	-1%	30%	-1%	-5%	-27%
CN(C)c1ccc(C(=C2C=CC(=[N+](C)C)C=C2)c2ccccc2)cc1	·	·	2%	·	-36%	7%
CC(C)[C@H](NC(=O)[C@@H]1CSC2c3ccccc3C(=O)N21)C(=O)NCc1ccco1 (stereo partly drawn)	9%	-2%	-1%	45µM*	19%	-7%
CCN1CCN(C(c2ccc(F)cc2)c2c(O)cc(C)n(CCOC)c2=O)CC1 (stereo not drawn)	·	·	-7%	4.5µM*	·	·
Cc1ccc(S(=O)(=O)NC(=O)Nc2ccc(N(C)C)cc2)cc1	-24%	-26%	-29%	50µM*	-12%	·
Cc1ccc(/C=C/C(=O)NCCc2c[nH]c3ccccc23)o1	7%	-1%	-22%	14µM*	·	-2%
CCOc1cc(Br)c(C2C(C(=O)OC)=C(C)NC3=C2C(=O)c2ccccc23)cc1OCC (stereo not drawn)	·	·	0%	22µM*	·	·
Cc1cc(C)c(NC(=O)CSc2nc3ccccc3nc2N2CCCCC2)c(C)c1	·	·	3%	-5%	·	·
CCN(C(=O)Cn1c(C(=O)OC)cc2sc(Cl)cc21)c1cccc(C)c1	·	·	0%	3%	·	·
Cc1cccn2c(=O)c3cc(C(=O)NC4CCCCC4)c(=N)n(Cc4ccccc4)c3nc12	11%	3%	3%	2.8µM*	8%	·
O=C(c1ccc2c3n(nc2c1)-c1ccccc1CO3)N1CCCCC1	?	6.3µM*	?	-2%	-12%	0%
O=C1S/C(=C\C=C\c2ccco2)C(=O)N1c1ccccc1	2%	-2%	-16%	45µM*	15%	-25%
CCCN(CCC)CCNC(=O)CN1C(=O)COc2ccc(S(=O)(=O)N3CCC(C)CC3)cc21	·	·	-1%	3%	·	·
Cc1cccc(N=C2NC(=O)/C(=C/C=C/c3ccco3)S2)c1C	-27%	-2%	-17%	10µM*	23%	-29%
O=S(=O)(NCC(O)COCc1ccco1)c1cccs1 (stereo not drawn)	5%	1%	3%	13µM*	?	-6%
O=C(NC1CCCCC1)c1cccs1	-17%	5%	-5%	0%	4%	-1%
CCOc1ccc(C(=O)CC(C(=O)O)N2CCN(Cc3ccccc3)CC2)cc1 (stereo not drawn)	-5%	·	-13%	7.9µM*	·	·
SMILES	RE007 growth inh	LmPK inhibitor	Tb PYK inh	Sm TGR block	NS1 inh	Giardia FBPA inh
COC1=C(C(=O)O)N2C(=O)[C@@H](NC(=O)C(N)C3C=CCC=C3)[C@H]2SC1 (stereo partly drawn)	·	·	4%	·	·	·
Cc1cccc(C(C)C)c1NC(=O)Cn1c(=O)oc2cc(S(=O)(=O)N3CCCC3)ccc21	·	·	3%	3%	·	·
CC(C)c1nc2oc3c(N4CCNCC4)ncnc3c2c2c1CCC2	-12%	·	4%	·	3.2µM*	·
Cc1cc(C(=O)N/N=C/c2ccc(O)c(O)c2O)c(C)n1-c1ccccc1	13%	-3%	10%	40µM*	·	16µM*
CNc1oc(C)nc1S(=O)(=O)c1ccccc1	-4%	5%	-3%	1.6µM*	3%	-20%
CN(CCc1cn[nH]c1)C(=O)CC1C(=O)NCCN1Cc1ccccc1C(F)(F)F (stereo not drawn)	6%	6%	-4%	35µM*	15%	-29%
CCCc1nn2c(=O)cc(COC(=O)c3ccccc3NC(=O)COc3ccccc3F)nc2s1	·	·	1%	-3%	·	·
COC(=O)c1cc(C(=O)OC)cc(N2C(=O)CC(NNC(=O)c3ccccc3Cl)C2=O)c1 (stereo not drawn)	3%	-3%	3%	-1%	12%	5%
Cc1ccc(CN2CCNC(=O)C2CC(=O)N(C)C2CCCCC2)cc1 (stereo not drawn)	2%	-7%	-2%	45µM*	15%	·
O=C(NC(=S)Nc1ccccc1)c1cccs1	-13%	-1%	1%	7.9µM*	15%	?
O=C(/C=C/c1cccs1)N1CCN(c2ccc(O)cc2)CC1	137%	16µM*	-10%	2%	·	-24%
CCOC(=O)c1cc2c(=O)n3ccccc3nc2n(Cc2ccco2)c1=NC(=O)c1ccc(Br)cc1	·	·	-9%	?	·	·
COc1cccc(NC(=O)Cc2nnc(SCCOc3ccccc3)n2C)c1	4%	-3%	-9%	2%	-7%	11%
O=C(O)c1ccccc1N/C=C\[N+](=O)[O-]	-25%	-1%	-19%	28µM*	·	?
COC(=O)Cn1c(-c2ccc(OC)cc2)c(-c2ccc(OC)cc2)nnc1=O	0%	34%	2%	79µM*	-14%	-5%
S=c1[nH]nc2ccc3ccccc3n12	-10%	·	7.1µM*	·	·	·
CC(=O)c1c(C)[nH]c(=S)c(C#N)c1-c1ccc(Cl)cc1	7%	29%	?	5%	10%	24%
N#C/C(=C1/CCCCCN1)c1nc2ccccc2[nH]1	-1%	4%	3%	6%	-6%	-4%
O=S(=O)(Nc1ccc(-c2ccc(N3CCCC3)nn2)cc1)c1cc(F)ccc1F	·	·	1%	-6%	·	·
Cc1ccc(N2C(=O)NC(=O)/C(=C\C=C\c3ccco3)C2=O)cc1C	53%	4%	-22%	25µM*	29%	-8%
COc1ccc(CN(C)CC2CCCN(CCc3ccccc3C)C2)cc1O (stereo not drawn)	14%	4%	2%	-23%	6%	9%
CCN(C(=O)C=Cc1ccco1)c1ccccc1	24%	·	-7%	·	·	·
Fc1cccc(F)c1/C=C/c1ccc2ccccc2n1	?	8.9µM*	?	-25%	-21%	-24%
CC1Cc2cc(S(=O)(=O)NCc3ccc(N(C)C)cc3)ccc2N1C(=O)C1CCC1 (stereo not drawn)	·	·	-1%	-9%	·	·
